According to PubChem BioAssay (NCI):
About 83,000 compounds went through this panel and 20% of them were active in at least one assay; those are over-represented in the sample as a whole.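 Interpretation: 100, growth as untreated; towards 0, rising growth inhibition; 0, no net growth; 0 to -100, cell death. Compounds scoring below 10 were considered active.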 Values without a mark were called inactive. Activity calls are given as the source filed them.

Key:
Experiment in all cases: NCI-60 one-dose screen, 48 h (100 = growth as untreated, 0 = no growth, -100 = all killed)
Settings in all cases: 10 µM unless noted
[1] = system: HCT-15 colon
[2] = system: HT29 colon
[3] = system: SNB-75 CNS
[4] = system: SNB-19 CNS
[5] = system: U251 CNS
[6] = system: PC-3 prostate
[7] = system: SK-MEL-5 melanoma
[8] = system: UACC-62 melanoma
[9] = system: LOX IMVI melanoma
[10] = system: SK-MEL-28 melanoma

Row | SMILES | growth [1] | growth [2] | growth [3] | growth [4] [%] | growth [5] | growth [6] | growth [7] | growth [8] | growth [9] | growth [10]
1 | CCCCCCCC(=O)SCC/C=C/[C@@H]1CC(=O)NCc2nc(cs2)C2=N[C@@](C)(CS2)C(=O)N[C@@H](C(C)C)C(=O)N1 | 61% | -22.4% (active) | 35.8% | 20.8 | -33.5% (active) | 19.6% | -21.3% (active) | -25% (active) | -91.8% (active) | 25.3%
2 | CN(C)c1ccc(/C=N/N=C(N)N)cc1 | 49% | 26.4% | 66.5% | 74.2 | 60.2% | 83.8% | 47.3% | 72.7% | 70.5% | 81.7%
3 | Nc1nc(=S)ss1 | 91.8% | 105% | 89.3% | 103 | 107% | 90.7% | 110% | 95.4% | 103% | 113%
4 | CC(C)(C)NC(C1=CC(C)(C)c2ccccc2C1=O)c1ccccc1 (stereo not given) | -58.7% (active) | -60.2% (active) | 16.3% | 25 | -67.7% (active) | -79% (active) | 3.82% (active) | -23.5% (active) | -66% (active) | -10.5% (active)
5 | CN(C)CCNc1nc2ccccc2c2c(=O)c3ccccc3sc12 | 8.83% (active) | -0.107% (active) | 30.6% | 47.6 | 17.8% | 21% | -83.1% (active) | -33% (active) | -91.6% (active) | -25.3% (active)
6 | COC1=C(OC)C(=O)C=CC1=O | 108% | 95.4% | 110% | 108 | 107% | 92.7% | 111% | 94.1% | 100% | 120%
7 | O=C1COc2ccccc2C(=O)N1CCCCNc1ccccc1 | 90.6% | 81.8% | 106% | 94.1 | 85.7% | 47.2% | 99.3% | 95% | 101% | 103%
8 | COc1ccc(-c2nnc(SCC(=O)Nc3ccc(C(=O)/C=C/c4ccc(Cl)cc4)cc3)o2)cc1OC | 81.3% | 89.8% | 71.4% | 84.6 | 88.5% | 84.6% | 56.7% | 62.7% | 79% | 82.2%
9 | COc1ccc(Cn2cc(COc3ccc4c5ccnc(C)c5n(CCCc5ccccc5)c4c3)nn2)cc1 | 68.4% | 43.5% | 51% | 84.4 | 64.9% | 74.8% | 79.1% | 34.8% | 70.3% | 76.2%
10 | CN(C)c1ccc2cc(-c3nc4ccccc4s3)c(N)nc2c1 | 41% | 23.9% | 63.9% | 60.7 | 33.2% | 20.2% | 58.7% | 95.5% | 85.3% | 98.3%
11 | COc1cc(-c2nc3ccccc3s2)ccc1OCc1nc2n(n1)S(=O)(=O)c1ccccc1N2c1ccccc1 | 99.2% | 104% | 103% | 105 | 98.1% | 96.7% | 84.2% | 97.8% | 93.2% | 110%
12 | O=C(Nc1ccc(-n2ccc3c(NC(=O)c4ccccc4)ncnc32)cc1)Nc1ccc(Cl)c(Cl)c1 | 0.689% (active) | -58.2% (active) | -5.84% (active) | 15.6 | -58.6% (active) | -52.3% (active) | 13.7% | 48.5% | 45.5% | 5.26% (active)
13 | O=C(/C=C/c1ccccc1)Oc1ccc(/C=C/c2cc(OC(=O)/C=C/c3ccccc3)cc(OC(=O)/C=C/c3ccccc3)c2)cc1 | 103% | 90.1% | 80.5% | 96.2 | 94.9% | 87.5% | 107% | 103% | 98.4% | 107%
14 | COc1ccccc1S(=O)(=O)Nc1ccc2c3c(cc(-c4ccoc4)nc13)C(=O)N2C | 66.6% | 43.8% | 16.6% | 75.9 | 77.9% | 66.9% | 56.6% | 38.3% | 51.9% | 75.6%
15 | Cc1cc(N2CCOCC2)nc(N(CCNc2ccnc3cc(Cl)ccc23)Cc2ccco2)n1 | 35.8% | 3.4% (active) | 59.5% | 41.5 | 6.13% (active) | 46.7% | 39.7% | 26% | 18.1% | 52.4%
16 | CSc1nc(N)nc2c1ncn2C | 102% | 87.1% | 96.4% | 110 | 95.4% | 72.5% | 100% | 102% | 92.6% | 109%
17 | C=CCn1c(SCC(=O)Nc2ccc(C(=O)/C=C/c3cc(OC)c(OC)c(OC)c3)cc2)nnc1-c1ccc(OC)cc1 | -1.54% (active) | -27.9% (active) | 6.75% (active) | 14.3 | -65.2% (active) | 25.1% | 1.15% (active) | -6.54% (active) | -43.5% (active) | 10.1%
18 | CC(C)C(=O)Nc1nc2c(s1)CCCc1ccn(S(=O)(=O)c3ccccc3)c1-2 | 94% | 83.7% | 89.4% | 110 | 102% | 85.3% | 93.3% | 87% | 96.9% | 106%
19 | COc1ccc(-c2cnc(-c3ccc(F)cc3)[nH]2)cc1 | 53.2% | 16.4% | 98.6% | 98.5 | 33.3% | 73.7% | 101% | 82.2% | 6.54% (active) | 110%
20 | COc1ccc(Cl)cc1NC(=O)c1cc2c(n1C)-c1nc(NC(=O)C(C)(C)C)sc1CC2 | 89.4% | 79.2% | 83.1% | 106 | 88.4% | 71.7% | 79.7% | 87.7% | 93.9% | 92.4%
21 | O=[N+]([O-])c1ccccc1NC1c2ccccc2Oc2ccccc21 | 37% | 11% | 69.5% | 68.7 | 40.9% | 56.1% | 46% | 48.7% | 65.1% | 69.3%
22 | COc1ccc(OCC(O)CN2CCN(c3ccc(Cl)cc3)CC2)cc1 (stereo not given) | 105% | 98.5% | 84.7% | 85.7 | 94.5% | 104% | 84.3% | 84.9% | 91.4% | 114%
23 | CC(=O)N[C@@H](CNC(=O)c1cc(NC(=O)c2cc(NC(=O)c3cc(NC(=O)c4nccn4C)cn3C)cn2C)cn1C)CC(=O)Nc1cn(C)c(C(=O)Nc2cc(C(=O)Nc3cc(C(=O)Nc4cc(C(=O)NCCCN(C)CCCNC(=O)c5cccc(C(=O)O)c5)n(C)c4)n(C)c3)n(C)c2)n1 | 103% | 67.6% | 107% | 86.3 | 64% | 88.6% | 96.6% | 59.1% | 80.7% | 107%
24 | C#CC(=O)/C=C/CCCCCCC#CC(=O)CCC(=O)C#CCCCCCC/C=C/C(=O)C#C | 12.4% | 6.4% (active) | 56% | 32 | 18% | 12.2% | 52.8% | 5.38% (active) | -70.2% (active) | 12.8%
25 | OCCOCC(F)(F)F | 108% | 105% | 88.3% | 117 | 105% | 97.8% | 107% | 113% | 112% | 98.5%
26 | CC(=O)Nc1ccc([I+]c2ccc([N+](=O)[O-])cc2)cc1 | 100% | 81.3% | 90.5% | 109 | 81.1% | 82.3% | 80.6% | 81.1% | 90.5% | 106%
27 | Clc1ccc(CN2COc3c(ccc4cccnc34)C2)cc1Cl | 16.3% | 30.3% | 9.33% (active) | 18.5 | 9.29% (active) | 27.9% | -1% (active) | -38% (active) | 2.29% (active) | 33.5%
